Measurements: PubChem BioAssay
Active and inactive are the calls of the source. Unless noted, no rule for the calls is given here.

Tests used:
[1] = tested on: Wnt5a (protein binding on small-molecule microarray); experiment: Wnt5a binders on small-molecule microarray, primary screen, biophysical, 635/667 nm fluorescence (AID 1142); details: 635 nm fluorescence, higher = more signal;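 also: fluorescence read at 667 nm with signal to noise per printed feature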
[2] = cell viability in Huh7 cells, primary screen, cytotoxicity control for HCV replication inhibitor project, CellTiter-Glo luminescence, basal, 48 h (AID 1143); details: Huh7 HCV replicon, higher = more signal, called active from +8 up or from −8 down;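 also: Huh7 hepatoma cells carrying a hepatitis C replication reporter with no stimulus; test concentration not given here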
[3] = P. aeruginosa biofilm formation inhibitors, primary screen, PAO1 strain, BacTiter-Glo luminescence, LB-PBS (AID 1144); details: 12 h, higher = more signal
[4] = CREB reporter modulators without forskolin, primary screen, cell-based, PC12, CRE-LacZ reporter, unstimulated (AID 1145); details: no forskolin, luminescence, 4.5 h, higher = more signal, called active from +8 up or from −8 down
[5] = CREB reporter modulators under forskolin, primary screen, cell-based, PC12, CRE-LacZ reporter, forskolin-stimulated (AID 1146); details: luminescence, 4.5 h, higher = more signal, called active from +8 up or from −8 down;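 also: PC12 cells with 6xCRE LacZ reporter stimulated by forskolin 10 µM; beta-galactosidase reporter signal reflecting CREB driven transcription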
[6] = biological target: Streptavidin (Streptomyces avidinii) (UniProt P22629); experiment: streptavidin binders on small-molecule microarray, primary screen, artefact control for SMM compound annotation, biophysical, 635/667 nm fluorescence (AID 1147); details: streptavidin binding, higher = more signal;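 also: signal reflects streptavidin binding to arrayed compounds as a control protein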
[7] = small-molecule binders of probe aInhba, primary screen, biochemical, small-molecule microarray, 635/667 nm fluorescence (AID 1148); details: higher = more signal;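 also: score merges 667nm spot fluorescence with signal-to-noise for antibody binding to printed compounds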
Torsin-1A (Homo sapiens) [8] = biological target: Torsin-1A (Homo sapiens) (UniProt O14656); experiment: torsin A binders from cell lysate, primary screen, small-molecule microarray, wild-type, 635/667 nm (AID 1149); details: COS7 hTOR1A-WT lysate, 635 nm fluorescence, higher = more signal
Torsin-1A (Homo sapiens) [9] = biological target: Torsin-1A (Homo sapiens) (UniProt O14656); experiment: small-molecule binders of mutant TOR1A in lysate, primary screen, cell lysate, small-molecule microarray, COS7 lysate, 635/667 nm fluorescence (AID 1150); details: COS7 hTOR1A mutant lysate, 635 nm fluorescence, higher = more signal;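 also: score pools 667 nm emission and signal to noise measuring lysate protein binding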
[10] = tested on: Sonic hedgehog protein (Shh); experiment: small-molecule binders of Shh protein, primary screen, biochemical, small-molecule microarray, 635/667 nm fluorescence (AID 1151); details: small-molecule microarray binding, 635 nm fluorescence; higher = more signal;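 also: Shh protein binding to compounds spotted on small-molecule microarray slides; score combines spot fluorescence intensity with signal-to-noise across triplicate slides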
[11] = E. coli DRC41 culture turbidity changes, primary screen, E. coli filamentation inducer project, strain DRC41, OD650, 48 h (AID 1152);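 also: E. coli MC1000 strain DRC41 lacking acrAB efflux pump and sulA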; details: E. coli DRC41 (acrAB sulA), higher = more signal, called active from +8 up or from −8 down
[12] = small-molecule binders of probe aLefty1, primary screen, biochemical, small-molecule microarray, 635/667 nm fluorescence (AID 1153); details: higher = more signal;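 also: score merges spot fluorescence with signal-to-noise ratio from the scanned slide images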
[13] = PSAC antagonists in infected red cells, primary screen, cell-based, P. falciparum Indochina, OD700, 1 h (AID 1154); details: P. falciparum Indochina infected RBC osmotic lysis, higher = more signal, called active from +8 up or from −8 down
[14] = PSAC antagonists in infected red cells, primary screen, cell-based, P. falciparum Indochina, OD700, 2 h (AID 1155);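 also: lysis reports solute entry through the parasite surface anion channel PSAC; channel blockers reduce lysis of infected cells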; details: P. falciparum Indochina infected erythrocytes, osmotic lysis OD700; higher = more signal, called active from +8 up or from −8 down
[15] = osmotic lysis modulators in infected erythrocytes, primary screen, PSAC antagonist project, cell-based, P. falciparum Indochina, OD700, 3 h (AID 1156); details: higher = more signal, called active from +8 up or from −8 down
[16] = PSAC antagonists in infected red cells, primary screen, cell-based, P. falciparum Indochina, OD700, 18 h (AID 1157); details: P. falciparum Indochina infected erythrocytes, osmotic lysis OD700, 18 h; higher = more signal, called active from +8 up or from −8 down
[17] = modulators of S6 phosphorylation in cells, primary screen, cell-based, A549, cytoblot, luminescence, serum-stimulated (AID 1158); details: A549 phospho-S6 cytoblot, 5 h, higher = more signal;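 also: serum-stimulated A549 lung adenocarcinoma cells; signal is phosphorylated S6 detected by cytoblot immunostaining with HRP secondary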
[18] = biological target: NADPH oxidase 2 (Homo sapiens) (UniProt P04839); experiment: NOX2-dependent H2O2 signal modulators, primary screen, NOX inhibitor project, cell-based, HEK293-NOX2, PMA-stimulated, Amplex Red fluorescence (AID 1159); details: 45 min, higher = more signal, called active from +8 up or from −8 down; also: test concentration not given here
[19] = biological target: NADPH oxidase 4 (Homo sapiens) (UniProt Q9NPH5); experiment: NOX4-dependent H2O2 signal modulators, primary screen, NOX inhibitor project, cell-based, HEK293-NOX4, tetracycline-induced, Amplex Red fluorescence (AID 1160); details: 45 min, higher = more signal, called active from +8 up or from −8 down
[20] = biological target: NADPH oxidase 5 (Homo sapiens) (UniProt Q96PH1); experiment: NOX5-dependent H2O2 signal modulators, primary screen, NOX inhibitor project, cell-based, HEK293-NOX5, Amplex Red fluorescence (AID 1161); details: HEK293-NOX5, ionomycin, 45 min, higher = more signal
Sequence of NADPH oxidase 5 (Homo sapiens) (Q96PH1 whole entry, looked up): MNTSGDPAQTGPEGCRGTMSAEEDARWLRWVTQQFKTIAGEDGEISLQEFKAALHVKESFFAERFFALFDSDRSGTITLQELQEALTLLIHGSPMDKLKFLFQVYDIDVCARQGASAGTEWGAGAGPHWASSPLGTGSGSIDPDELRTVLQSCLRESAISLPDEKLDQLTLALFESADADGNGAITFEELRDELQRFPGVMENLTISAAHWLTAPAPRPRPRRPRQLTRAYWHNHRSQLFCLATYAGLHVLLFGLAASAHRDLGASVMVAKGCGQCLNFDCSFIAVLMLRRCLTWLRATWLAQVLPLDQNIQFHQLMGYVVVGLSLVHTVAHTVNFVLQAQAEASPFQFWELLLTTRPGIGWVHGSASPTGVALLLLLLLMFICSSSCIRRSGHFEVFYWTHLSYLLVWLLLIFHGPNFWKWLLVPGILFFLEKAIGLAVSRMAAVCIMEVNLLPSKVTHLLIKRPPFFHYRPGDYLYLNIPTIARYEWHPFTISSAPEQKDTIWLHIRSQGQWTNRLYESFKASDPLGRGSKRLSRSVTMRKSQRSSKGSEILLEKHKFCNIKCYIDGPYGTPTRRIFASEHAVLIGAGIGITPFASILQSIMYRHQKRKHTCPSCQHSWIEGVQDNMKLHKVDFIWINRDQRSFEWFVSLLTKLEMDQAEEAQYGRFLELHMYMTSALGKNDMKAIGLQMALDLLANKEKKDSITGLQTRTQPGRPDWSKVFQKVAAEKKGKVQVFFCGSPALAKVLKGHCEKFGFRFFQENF

Sequence of Torsin-1A (Homo sapiens) (O14656 whole entry, looked up): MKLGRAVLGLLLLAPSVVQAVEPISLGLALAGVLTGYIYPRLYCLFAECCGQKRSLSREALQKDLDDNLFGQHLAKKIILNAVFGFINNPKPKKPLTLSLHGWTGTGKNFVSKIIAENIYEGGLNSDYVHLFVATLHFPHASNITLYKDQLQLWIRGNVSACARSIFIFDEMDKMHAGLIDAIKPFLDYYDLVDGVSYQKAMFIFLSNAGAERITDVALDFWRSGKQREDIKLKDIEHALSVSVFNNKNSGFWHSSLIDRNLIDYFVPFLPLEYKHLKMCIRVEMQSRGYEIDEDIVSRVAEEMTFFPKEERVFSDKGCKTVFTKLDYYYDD
Sequence of NADPH oxidase 2 (Homo sapiens) (P04839 whole entry, looked up): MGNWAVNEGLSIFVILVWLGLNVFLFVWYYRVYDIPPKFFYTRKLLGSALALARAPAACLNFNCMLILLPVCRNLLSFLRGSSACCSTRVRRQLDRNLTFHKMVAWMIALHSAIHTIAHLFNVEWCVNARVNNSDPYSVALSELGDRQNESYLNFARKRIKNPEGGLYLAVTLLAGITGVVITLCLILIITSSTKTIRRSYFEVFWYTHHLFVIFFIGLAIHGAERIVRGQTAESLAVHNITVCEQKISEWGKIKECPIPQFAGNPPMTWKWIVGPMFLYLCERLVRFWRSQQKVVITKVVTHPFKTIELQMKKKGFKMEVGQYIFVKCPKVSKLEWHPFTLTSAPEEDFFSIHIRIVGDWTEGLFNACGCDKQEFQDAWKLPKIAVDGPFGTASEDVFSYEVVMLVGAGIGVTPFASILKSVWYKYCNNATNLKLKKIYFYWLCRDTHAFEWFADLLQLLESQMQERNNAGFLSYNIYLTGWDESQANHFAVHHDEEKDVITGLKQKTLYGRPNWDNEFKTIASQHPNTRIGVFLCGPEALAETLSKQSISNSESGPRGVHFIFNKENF
Sequence of NADPH oxidase 4 (Homo sapiens) (Q9NPH5 whole entry, looked up): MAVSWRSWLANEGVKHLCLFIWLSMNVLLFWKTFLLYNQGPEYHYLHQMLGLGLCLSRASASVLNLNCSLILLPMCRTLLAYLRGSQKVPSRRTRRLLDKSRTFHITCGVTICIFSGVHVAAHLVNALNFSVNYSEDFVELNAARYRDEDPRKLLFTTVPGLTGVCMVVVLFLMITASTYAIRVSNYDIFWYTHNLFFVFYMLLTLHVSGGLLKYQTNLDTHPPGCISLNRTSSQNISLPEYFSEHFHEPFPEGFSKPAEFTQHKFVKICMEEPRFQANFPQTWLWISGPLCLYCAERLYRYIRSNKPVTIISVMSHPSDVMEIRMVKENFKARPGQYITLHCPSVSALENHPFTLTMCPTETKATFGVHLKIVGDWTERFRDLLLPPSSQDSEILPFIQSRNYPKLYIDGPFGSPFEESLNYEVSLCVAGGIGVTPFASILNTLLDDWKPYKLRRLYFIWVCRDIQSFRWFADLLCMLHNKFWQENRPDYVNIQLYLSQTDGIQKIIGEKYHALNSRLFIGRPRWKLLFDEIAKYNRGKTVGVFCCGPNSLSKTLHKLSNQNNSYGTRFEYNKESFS
Sequence of Streptavidin (Streptomyces avidinii) (P22629 whole entry, looked up): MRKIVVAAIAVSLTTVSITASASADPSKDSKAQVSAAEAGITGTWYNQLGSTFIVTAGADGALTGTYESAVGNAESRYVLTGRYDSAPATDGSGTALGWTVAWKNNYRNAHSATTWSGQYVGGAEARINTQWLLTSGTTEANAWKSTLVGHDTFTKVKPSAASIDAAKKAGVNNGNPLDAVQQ

Row | Structure (SMILES) | composite z-score [1] | z-score [2] | z-score [3] | z-score [4] | z-score [5] | composite z-score [6] | composite z-score [7] | composite z-score (Torsin-1A (Homo sapiens) [8]) | composite z-score (Torsin-1A (Homo sapiens) [9]) | composite z-score [10] | z-score [11] | composite z-score [12] | z-score [13] | z-score [14] | z-score [15] | z-score [16] | z-score [17] | z-score [18] | z-score [19] | z-score [20]
1 | CCCCCCCCCCC(O)C1C=CC2C(=O)NC(=O)C2N1Nc1ccccn1 (stereo not given) | -0.41 | -3.4 (inactive) | -1.27 (inactive) | 3.3 (inactive) | 0.383 (inactive) | 0.606 | -0.0087 | -1.17 | -0.213 | -0.478 | -8.86 (active) | 0.0312 | 19.9 (active) | 6.41 (inactive) | -0.0795 (inactive) | 2.71 (inactive) | -1.18 | -2.33 (inactive) | -5.71 (inactive) | -0.309
2 | COc1cccc(C[C@H]2C[C@@H](CO[Si](C(C)C)(C(C)C)C(C)C)N3C(=O)[C@]4(C(C)=O)O[C@]23[C@H]2C(=O)N(C)C(=O)[C@H]24)c1 | 0.205 | -4.4 (inactive) | 0.0793 (inactive) | 1.62 (inactive) | 0.325 (inactive) | 0.636 | -0.008 | 0.0282 | 0.611 | 1.09 | -1.09 (inactive) | -0.0713 | 4.02 (inactive) | 0.867 (inactive) | -0.382 (inactive) | 0.702 (inactive) | -0.267 | 0.083 (inactive) | 0.451 (inactive) | 0.146
3 | CN(C)C(=O)[C@@]1(CCS(=O)(=O)c2ccccc2)N=C(c2ccc(OCCCO)cc2)O[C@H]1c1ccccc1CN=[N+]=[N-] | 0.909 | -3.95 (inactive) | -0.873 (inactive) | -0.151 (inactive) | -0.607 (inactive) | 1.13 | 0.148 | 1.07 | 0.351 | 0.159 | 1.1 (inactive) | 0.375 | 24 (active) | 4.2 (inactive) | 0.344 (inactive) | -0.48 (inactive) | 1.12 | -1.49 (inactive) | 0.083 (inactive) | -0.558
4 | C/C=C/[C@@H](CCn1cc([C@H](O)c2ccccc2)nn1)[Si](C)(C)c1ccc(OC)cc1 | 0.303 | -3.67 (inactive) | 0.214 (inactive) | 3.3 (inactive) | 0.128 (inactive) | -0.514 | -0.253 | 0.154 | -0.575 | -0.0723 | 0.703 (inactive) | 0.121 | 5.3 (inactive) | 1.06 (inactive) | 2.04 (inactive) | 0.473 (inactive) | 0.201 | 0.257 (inactive) | -0.182 (inactive) | -2.21
5 | O=C1N(Cc2ccccc2)c2ccccc2[C@H]2OC(c3ccc(OCCCO)cc3)=N[C@@]12CCS(=O)(=O)c1ccccc1 | 0.889 | -4.05 (inactive) | -1.19 (inactive) | 2.96 (inactive) | -1 (inactive) | 0.211 | 0.166 | 0.795 | 0.591 | 2.09 | -0.751 (inactive) | 0.396 | 25.3 (active) | 11.8 (active) | 2.9 (inactive) | 1.85 (inactive) | -0.0791 | -0.596 (inactive) | -0.793 (inactive) | -1.21
6 | CCCC[C@H]1OB(O)C[C@H]2C1=C(COc1ccccc1)Cn1c(=O)n(-c3ccccc3)c(=O)n12 | 0.0561 | -0.363 (inactive) | -0.127 (inactive) | -0.141 (inactive) | 0.402 (inactive) | 0.0395 | -0.104 | 0.418 | 0.5 | 1.64 | 0.4 (inactive) | -0.06 | 2.14 (inactive) | 0.0541 (inactive) | 0.722 (inactive) | 0.0113 (inactive) | 0.279 | -0.281 (inactive) | -0.216 (inactive) | 0.779
7 | O=C1O[C@H](c2ccccc2)[C@H](c2ccccc2)N2[C@H]1[C@@H](C(=O)NC[C@H](O)c1ccccc1)[C@]1(C(=O)Nc3ccccc31)[C@H]2c1ccccc1OCCO | -0.0435 | -6.33 (inactive) | -0.908 (inactive) | -0.581 (inactive) | -0.563 (inactive) | -0.164 | 0.0841 | 0.735 | 1.18 | 1.29 | 2.45 (inactive) | 0.453 | 5.21 (inactive) | 1.84 (inactive) | -2.5 (inactive) | -0.343 (inactive) | 2.39 | 1.23 (inactive) | 0.707 (inactive) | 0.34
8 | CCCCC=C[C@@H](NC(=O)CCc1ccccc1)c1ccccc1 | 0.317 | -1.98 (inactive) | 0.175 (inactive) | -0.951 (inactive) | -0.0104 (inactive) | 1.64 | 0.128 | 0.677 | 0.701 | 0.0847 | -2.27 (inactive) | 0.396 | 1.36 (inactive) | 0.592 (inactive) | -0.985 (inactive) | 1.28 (inactive) | -0.0113 | -0.753 (inactive) | -0.487 (inactive) | 0.736
9 | C=CCC(OC(C)=O)[C@@H]1[C@@H](N(Cc2cccc3ccccc23)C(=O)c2ccc(C)cc2)c2cc(OCCCO)ccc2N1C(=O)c1ccc2ccccc2c1 (stereo not given in full) | 0.0228 | -0.487 (inactive) | -0.412 (inactive) | 1.22 (inactive) | 0.197 (inactive) | 0.128 | 0.0797 | 0.196 | 0.792 | 0.788 | 2.04 (inactive) | 0.25 | 0.306 (inactive) | -0.171 (inactive) | -1.1 (inactive) | -0.888 (inactive) | 1.86 | -1.14 (inactive) | 0.935 (inactive) | 2.64
